Sampled rows, rich in hits. Any-hit rate of the full collection: about 4%.
CF NFkB inh – inhibitors of cystic fibrosis induced NF-kB | KKLEB NF-kB-GFP reporter, PAF-induced, GFP fluorescence overnight | inhibition, % at 5 µM | 360,000 compounds, 0.86% hits | AID 588850;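 active = at least 50% inhibition at 5 µM, scaled per plate between neutral and stimulator controls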;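 also: PAF is a Pseudomonas aeruginosa culture filtrate used as stimulus; plate controls were PAF-stimulated DMSO wells for no effect and unstimulated DMSO wells for full effect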
KKLEB tox – CF airway cell cytotoxicity counter-screen; KKLEB CF airway cells viability, ATPlite luminescence, overnight; hits give low values; cells stimulated with P. aeruginosa culture filtrate; activity change (cytotoxicity), % at 5 µM; 360,000 compounds, 0.36% hits; AID 602141;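 active = corrected activity change at or below -50% at 5 µM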
Peg3 promoter – Peg3 promoter activity inhibition. HeLa PEG-Prom luciferase reporter, luminescence, overnight. inhibition, % at 20 µM. 360,000 compounds, 1.7% hits;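 active = inhibition of at least 50% at 20 µM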
TWEAK-Fn14 inh – TWEAK-Fn14 signaling inhibition; TWEAK-stimulated Fn14 reporter cells, luciferase luminescence, 8 h; inhibition, % at 10 µM; 360,000 compounds, 2% hits; AID 1159606; in the data active = inhibition above about 50%
TROY signal inh – TROY signaling inhibition; Q293 LMP1-TROYcd NF-kB luciferase reporter, 4 h; inhibition, % at 10 µM; 360,000 compounds, 0.98% hits;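 active = compounds whose plate-normalised and pattern-corrected inhibition of the luciferase reporter signal at the single screening dose is 50% or more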
HIF-2a block – HIF-2a inhibition. 360,000 compounds, 0.72% hits. inhibition, % at 18.8 µM. 786-0 RCC cells HIF-2a reporter, luciferase luminescence, overnight;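 active = inhibition of the luminescence signal of 40% or more relative to plate controls, in a single-dose primary screen at 18.75 µM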
* = called active by the depositor; . = no result shown.

SMILES	CF NFkB inh	KKLEB tox	Peg3 promoter	TWEAK-Fn14 inh	TROY signal inh	HIF-2a block
O=C(NC1CCCCC1)C(c1ccccc1)N(Cc1ccco1)C(=O)c1csnn1 (centres undefined)	-3.8	-7.9	12.1	63.6*	4.3	1.0
O=C(Nc1ccc(N2CCCCC2)cc1)c1ccc([N+](=O)[O-])o1	96.1*	-37.0	106.1*	44.8	23.9	34.4
Cc1ccccc1-c1nc(-c2cccnc2)no1	-0.1	2.9	-205.8	-4.5	-37.8	-227.9
CN(C)CCNc1ncnc2c1ncn2[C@H]1CN(Cc2ccccc2)C[C@@H](CO)O1	10.4	-5.1	-7.2	-1.7	-1.3	0.6
C=CCC[C@H](Cc1ccc(F)cc1)C(=O)OC[C@@H](Cc1c[nH]c2ccccc12)NC(=O)[C@@H](CC=C)CC(=O)N(CCO)Cc1ccccc1	38.1	-4.4	44.4	49.5	12.5	21.3
COc1ccc(-c2c(C)nc3c(-c4ccc(F)cc4)cnn3c2N)cc1	5.6	-9.8	-66.2	46.4	55.2*	-170.4
CCCC(NCC(O)COc1ccc(-c2ccccc2)cc1)c1ccccc1 (centres undefined)	10.8	-15.8	78.8*	-8.8	21.6	-14.9
CCCc1nc2cc3c(cc2[nH]1)n(C)c(=O)n3C	6.9	-0.3	-1.6	-11.8	17.3	6.0
Cc1cccc(NC(=O)c2ncn3c2C(=O)N[C@@H](C)C3)c1	35.9	-0.6	7.6	5.6	8.5	8.3
O=C(O)/C=C/C(=O)N1CCN(c2ccccc2F)CC1	3.9	0.0	-2.1	11.4	74.5*	6.2
COC(=O)c1ccc(CSc2ncnc3c2nnn3-c2ccc(F)cc2)o1	12.4	-8.1	-35.2	-22.4	55.3*	-57.4
CCc1c(-c2cccc(OC)c2)ncn1Cc1cccc(-c2ccccc2)c1	.	.	.	.	.	-20.0
Nc1ccn([C@@H]2O[C@H](C(=O)N3CCCN(Cc4cccs4)CC3)[C@@H](O)[C@H]2O)c(=O)n1	-12.8	4.6	7.7	1.9	0.4	12.7
CCOC(=O)c1cc(-c2ccccc2)sc1NC(=O)C(C)(C)C	-11.9	16.2	15.9	95.6*	-1.0	8.0
Cc1cc2nc(-c3ccc(SCC(=O)N4CCc5ccccc54)nc3)[nH]c2cc1C	29.0	-52.2*	113.8*	9.7	-0.2	-210.8
O=C(O)c1ccc(N/N=C/c2ccc(-c3ccccc3Cl)o2)cc1	33.4	7.7	-81.5	51.4*	14.1	-130.3
O=C(O)c1ccc(N/N=C/C=C/c2ccccc2)cc1	-1.3	10.0	-277.4	63.1*	-50.6	-227.0
COc1ccccc1C(=O)Nc1nc(-c2ccc(S(=O)(=O)N3CCOCC3)cc2)cs1	-17.6	-10.2	95.5*	106.8*	64.7*	-11.2
CN(C)CCCN(C(=O)c1ccc2c(c1)OCCO2)c1nc2ccc(Cl)cc2s1	15.8	-10.3	-11.2	18.2	37.9	-195.8
Oc1cccc(-c2nc3ccccc3s2)c1	-8.0	-10.9	-148.1	54.2*	15.8	-106.7
CCNC(=O)N(C)c1c(CC)nc2ccc(C(=O)Nc3cccc(OCC(=O)N(C)C)c3)cn12	-2.2	-0.4	6.9	-1.6	-2.3	6.4
Nc1nc2ccc(Cl)cc2cc1C(=O)NCCc1c[nH]c2ccccc12	.	.	.	52.3*	21.0	4.1
COc1ccc(-n2c(O)c(/C=N/NS(=O)(=O)c3ccc(C)cc3)c3ccccc3c2=O)cc1OC	-25.4	-4.2	2.5	5.9	19.6	11.9
N/C(=N\OC(=O)c1ccc2c(c1)OCO2)c1cccc([N+](=O)[O-])c1	13.6	3.0	-222.4	-5.1	-47.9	-194.0
CCC(=O)Nc1nc(C)c(-c2csc(Nc3cccc(C(=O)O)c3)n2)s1	4.2	9.9	-39.4	2.1	-23.2	-14.1
CN(NS(=O)(=O)c1ccccc1)C(=O)c1ccccc1	-21.0	1.6	2.3	8.1	0.4	10.9
Clc1ccc2nc(-c3ccco3)c(Cc3ccccc3)n2c1	37.3	-7.0	-20.8	28.5	-0.3	7.3
Oc1ccccc1-c1cc(-c2cccc(F)c2)n[nH]1	-28.3	10.5	-271.6	9.5	-47.3	-240.5
CCOC(=O)c1cn[nH]c1NC(=S)Nc1ccc(Cl)cc1	21.0	-3.5	-368.4	60.5*	61.0*	-267.3
C[N+](C)(C)CCC(=O)N1C/C(=C/c2ccccc2)C(=O)/C(=C\c2ccccc2)C1	-118.0	7.8	76.5*	27.9	9.5	-0.1
